Records with an inconclusive call do not appear. The source made the active and inactive calls. Calls come from the whole dose curve; as a rule, active = well fitted cell-killing curve with a large enough effect; inconclusive = small, poorly fitted or top-dose-only effect; inactive = no such curve, though single readings can be large or run the other way.
Potency is the fitted concentration of half-maximal effect.

The test can be described thus: qHTS of pediatric cancer cell lines to identify multiple opportunities for drug repurposing: Primary screen for NB-EBc1 cells (AID 1347095). The conditions noted are these: NB-EBc1 neuroblastoma viability, CellTiter-Glo luminescence, 48 h; series mostly up to 46 µM; activity change, negative = cytotoxic: at the top concentration. An excerpt: Drug repurposing or repositioning has been offered as a strategy for drug development in oncology programs. This approach has special potential for childhood cancers and other rare or orphan diseases, where the expected return on new drug development has been a disincentive to pharmaceuticals. […] In this project we exploit the poly-pharmacology of drugs to discover new indications via phenotypic screening of a panel of 19 well-characterized cell lines derived from solid tumors seen in children and adolescents. The goal is to identify approved drugs with previously unrecognized anticancer properties that has the potential to reveal new mechanisms and biological processes involved in carcinogenesis or drug resistance. We employed a titration-based paradigm (quantitative high-throughput screening or qHTS), where all compounds were tested at multiple concentrations for their effect on cell viability. Concentration-response curves (CRCs) were derived directly from the primary screen, and both potency and efficacy values were used to identify compounds with robust bioactivity profiles. We screened the NIH Chemical Genomics Center (NCGC) Pharmaceutical Collection (NPC) and Mechanism Interrogation Plate (MIPE) small molecule collections of approved and investigational compounds against these cell lines; and measured metabolically active cells after 48 hours of compound treatment as a proxy for cell viability. […] Assay Submitter: Nathalia J. Martinez, National Center for Advancing Translational Sciences, National Institutes of Health, Rockville, MD, USA; email: natalia.martinez@nih.gov Shen, M et al. Quantitative high-throughput phenotypic screening of pediatric cancer cell lines identifies multiple opportunities for drug repurposing. Oncotarget 2017 Dec 19;9(4):4758-4772. PMID 29435139.
The cells were obtained from University of North Carolina (UNC), Pediatric Preclinical Testing Program (PPT), and Coriell Institute (CI). qHTS cell viability assay: Cells were assayed in growth media at a density of 500-1,000 cells/well. Five microliters of cells were dispensed into 1,536-well, white, solid-bottom, TC-treated plates (Greiner Bio One) using a multidrop dispenser and incubated at 37 degrees C, 5% CO2, under a humidified atmosphere for 5 hours. Twenty-three nanoliters of compounds and controls (neutral control DMSO or positive control bortezomib at final concentration of 2.3 µM) were subsequently transferred by Kalypsys pintool. For primary screens, the MIPE collection was tested at 11-point dilutions (final concentrations range from 0.78 nM to 46 µM) and the NPC collection at 8-point dilutions (final concentrations range from 0.59 nM to 46 µM). Compounds tested in follow-up screens were assayed at 11-point dilutions. Cells were incubated for 48 hours, followed by addition of 3 µL of CellTiter-Glo (Promega). After a 15 min incubation at room temperature, samples were analyzed for luminescence intensity using a ViewLux High-throughput CCD imager equipped with clear filters.
Background: In qHTS, concentration-response curves come from the screen itself.
For `CN[C@@H](C)[C@H](O)c1ccccc1`, the “activity change, negative = cytotoxic” value is 1.47% (inactive).

Consider `CCN(CC)C(=O)c1ccc(C2=CC3(CCNCC3)Oc3cccc(O)c32)cc1`, for which the “activity change, negative = cytotoxic” value is 8.84% (inactive). As for `C[C@@H]1O[C@@H](O[C@@H]2C=C3CC[C@@H]4[C@@H](CC[C@]5(C)[C@H](c6ccc(=O)oc6)CC[C@@]45O)[C@@]3(C)CC2)[C@H](O)[C@H](O)[C@H]1O`, the Potency is 41.8 nM (active). As for `CC(C)(C)[C@]1(O)C[C@@H]2OC(=O)C[C@@]23C(=O)O[C@@H]2OC(=O)[C@H](O)C213` (stereo not given in full), the “activity change, negative = cytotoxic” value was 10.6% (inactive).

Regarding `Cc1c(N)nc([C@H](CC(N)=O)NC[C@@H](N)C(N)=O)nc1C(=O)N[C@H](C(=O)N[C@@H](C)[C@H](O)[C@@H](C)C(=O)N[C@@H](C(=O)NCCc1nc(-c2nc(C(=O)NCCC[S+](C)C)cs2)cs1)[C@@H](C)O)C(O[C@H]1O[C@H](CO)[C@H](O)[C@@H](O)[C@@H]1O[C@H]1O[C@H](CO)[C@@H](O)[C@H](OC(N)=O)[C@H]1O)c1cnc[nH]1` (stereo not given in full), the Potency was 1320 nM (active).

For the compound `Cc1[nH]nc2ccc(-c3cncc(OC[C@@H](N)Cc4c[nH]c5ccccc45)c3)cc12`, the Potency was 1660 nM (active). For the compound `Cc1cc(O)ccc1Cl`, the “activity change, negative = cytotoxic” value is 14.5% (inactive). Still for that read-out and setting: under `CC(C)NCC(O)c1ccc([N+](=O)[O-])cc1` (stereo not given) stands 8.09% (inactive). Turning to `CC=C(C)C(=O)O[C@H]1C(C)=C2[C@@H]3OC(=O)[C@@](C)(O)[C@@]3(O)[C@@H](OC(=O)CCC)C[C@](C)(OC(C)=O)[C@@H]2[C@@H]1OC(=O)CCCCCCC`, the Potency was 118 nM (active). Consider `COc1ccc2c(c[n+](C)c3c4cc5c(cc4ccc23)OCO5)c1OC`, for which the Potency was 5260 nM (active).

Take `O=S(=O)(O)C(F)(F)C(F)(F)C(F)(F)C(F)(F)C(F)(F)C(F)(F)C(F)(F)C(F)(F)F`: the “activity change, negative = cytotoxic” value is 10.7% [at 92.7 µM] (inactive). For the compound `COc1ccc(C(=O)c2c(C)n(CCN3CCOCC3)c3cc(I)ccc23)cc1`, the Potency is 20900 nM (active). On to `CCCC[N+]1(C)[C@H]2CC(OC(=O)[C@H](CO)c3ccccc3)C[C@H]1[C@H]1O[C@H]12` (stereo not given in full), for which the “activity change, negative = cytotoxic” value is 3.57% (inactive). Regarding `C1=C2CCCN[C@H]2[C@@H]2C[C@H]1[C@@H]1CCCCN1C2`, the “activity change, negative = cytotoxic” value was -0.411% (inactive). As to `Nc1ccc(Sc2ccc(N)cc2)cc1`, the “activity change, negative = cytotoxic” value was 15.1% [at 92.7 µM] (inactive).

In the case of `CC(C)(C)C(O)C(Oc1ccc(Cl)cc1)n1cncn1` (stereo not given), the “activity change, negative = cytotoxic” value is 8.04% [at 92.7 µM] (inactive).

In the case of `CC(=O)O[C@@]12CO[C@H]1C[C@H](O)[C@@]1(C)C(=O)[C@H](O)C3=C(C)[C@@H](O)C[C@@](O)([C@@H](OC(=O)c4ccccc4)[C@@H]21)C3(C)C`, the Potency is 2090 nM (active). For `CCCCOC(=O)c1ccccc1C(=O)OCc1ccccc1`, the “activity change, negative = cytotoxic” value was 17% [at 92.7 µM] (inactive). For the compound `C[C@H]([C@H](O)CCC(C)(C)O)[C@H]1CC[C@@]2(O)C3=CC(=O)[C@@H]4C[C@@H](O)[C@@H](O)C[C@]4(C)[C@@H]3CC[C@]12C`, the “activity change, negative = cytotoxic” value is 9.4% (inactive). With `CCOC(=O)Nc1ccc(NCc2ccc(F)cc2)cc1N`, the “activity change, negative = cytotoxic” value was 16.8% (inactive). With `Cc1ccc(Cl)c(O)c1`, the “activity change, negative = cytotoxic” value was 25.8% (inactive).

Consider `O=[N+]([O-])/N=C1\NCCN1Cc1ccc(Cl)nc1`, for which the “activity change, negative = cytotoxic” value is 6.47% (inactive). `CCC(=O)OC1CCC2C3CCC4=CC(=O)CC[C@@]4(C)C3CC[C@]12C` (stereo not given in full): the “activity change, negative = cytotoxic” value was 8.58% (inactive). Consider `C=C1C[C@H]2[C@H]3CCC(=O)[C@@]3(C)CC[C@@H]2[C@@]2(C)C=CC(=O)C=C12`, for which the “activity change, negative = cytotoxic” value was 3.93% (inactive). In the case of `Nc1c(Cl)c(Cl)c(Cl)c(Cl)c1Cl`, the “activity change, negative = cytotoxic” value was 23.6% [at 92.7 µM] (inactive). For the compound `CCCN1CCO[C@@H]2c3cc(O)ccc3OC[C@@H]21`, the Potency is 16600 nM (active).

Take `COc1ccc(CC2NCCc3cc(OC)c(OC)cc32)cc1OC` (stereo not given): the “activity change, negative = cytotoxic” value is 6.55% (inactive). As for `CC(C)[C@H]1C(=O)N[C@H](CO)Cc2c[nH]c3cccc(c23)N1C`, the “activity change, negative = cytotoxic” value is 9.67% (inactive). On the same count and under the same terms, under `CCCCC(CC)COC(=O)c1ccccc1C(=O)OCC(CC)CCCC` (stereo not given) stands 20.6% [at 92.7 µM] (inactive); under `Fc1cc(Br)ccc1CBr`, 11.1% (inactive). With `C=C[C@@H]1CN2CCC1C[C@H]2[C@H](O)c1ccnc2ccccc12` (stereo not given in full), the “activity change, negative = cytotoxic” value was -8.24% (inactive). As for `c1cc2c(cc1[C@H]1OC[C@H]3[C@H]1CO[C@H]3c1ccc3c(c1)OCO3)OCO2`, the “activity change, negative = cytotoxic” value was -1.77% (inactive). On to `O=[N+]([O-])c1ccc([As](=O)(O)O)cc1`, for which the “activity change, negative = cytotoxic” value was 36.8% (inactive). For `CC(=CCCC1=CCC(C2=CC(=O)OC2O)OC1O)CCC1=C(C)CCCC1(C)C` (stereo not given), the “activity change, negative = cytotoxic” value is 7.99% (inactive).

Consider `CC(O)CN1CCN(CC(=O)[O-])CCN(CC(=O)[O-])CCN(CC(=O)[O-])CC1.[Gd+3]` (stereo not given), for which the “activity change, negative = cytotoxic” value is 2.01% (inactive). On the same count and under the same terms, then `c1ccc2c(CN3CCNCC3)cccc2c1`, with -3.4% (inactive). For `CO[C@H]1CCC(O[C@H]2C[C@H]([C@]3(C)CC[C@]4(C[C@H](O)[C@@H](C)[C@@H]([C@@H](C)C=C(C)C(=O)[C@H](C)C[C@H](C)C(=O)O)O4)O3)O[C@]3(O[C@@H]([C@H]4O[C@@](O)(CO)[C@H](C)C[C@H]4C)C[C@H]3C)[C@H]2C)O[C@H]1C` (stereo not given in full), the Potency was 209 nM (active). On the same count and under the same terms, then `CC(C)(O)C=CC(=O)[C@](C)(O)[C@H]1[C@H](O)C[C@]2(C)[C@@H]3CC=C4[C@@H](C=C(O)C(=O)C4(C)C)[C@]3(C)C(=O)C[C@@]12C`, with 332 nM (active). `N#C[C@H](O[C@@H]1O[C@H](CO[C@@H]2O[C@H](CO)[C@H](O)[C@H](O)[C@H]2O)[C@H](O)[C@H](O)[C@H]1O)c1ccccc1`: the “activity change, negative = cytotoxic” value was -5.41% (inactive). As to `O=C(Oc1ccc([N+](=O)[O-])cc1)N1CCN(Cc2cccc(Oc3ccccc3)c2)CC1`, the “activity change, negative = cytotoxic” value was -14.5% (inactive).

(Values after PubChem BioAssay (NCATS).)
